{
  "source": "the supplement of paper PMC11219838",
  "note": "Values without a mark were called inactive.",
  "data": [
    {"tested_on": "Caenorhabditis elegans L1 (N2)", "experiment": "survival and reproduction score of C. elegans L1 (0: 0-10 living worms, 1: 11-20, 2: 21-50, 3: >50, 4: overgrown) (score 0-4); higher = more worms, less nematicidal, active = 1 or less; extreme values may be limits of the assay", "settings": "60 µM; 6 days; temperature: 20 °C", "procedure,_shortened": "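Compound was pinned to a final 60 µM (0.6% v/v DMSO) into 96-well wells, each holding about 20 synchronized C. elegans N2 L1s and E. coli HB101 in liquid NGM. After 6 days of shaking at 200 rpm and 20 °C in sealed plates, the worms in each well were examined. The ordinal readout of survival and reproduction, based on living worms per well, was assessed under a dissection microscope. On this scale 0 meant 0–10 worms and 4 meant overgrown, starved wells, and two biological replicates were averaged.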", "values": [
      {"molecule": "COc1ccc(C(=O)CSc2nnc(-c3ccccc3)o2)cc1", "survival and reproduction score": 4},
      {"molecule": "COc1cccc(-c2noc(-c3ccc(C)cc3)n2)c1", "survival and reproduction score": "0 (active)"},
      {"molecule": "COc1ccc(-c2nnc(SCc3ccccc3C)o2)cc1", "survival and reproduction score": 4},
      {"molecule": "Cc1ccc(-c2nc(-c3cccnc3)no2)cc1Cl", "survival and reproduction score": "0 (active)"},
      {"molecule": "Fc1cccc(-c2nc(-c3cccnc3)no2)c1", "survival and reproduction score": "0 (active)"},
      {"molecule": "CCOc1ccccc1NC(=O)CSc1nnc(-c2ccco2)o1", "survival and reproduction score": 4},
      {"molecule": "Clc1ccc(OCc2nc(-c3cccs3)no2)cc1", "survival and reproduction score": 2.5},
      {"molecule": "CCOc1ccccc1-c1nnc(SCC(=O)Nc2nc(C)cs2)o1", "survival and reproduction score": 4},
      {"molecule": "CCOc1ccccc1-c1nc(-c2cccc(C)c2)no1", "survival and reproduction score": 4},
      {"molecule": "O=C(CSc1nnc(-c2ccc(Br)cc2)o1)Nc1ccc2ccccc2c1", "survival and reproduction score": 4},
      {"molecule": "CCSc1nnc(-c2ccc(Cl)cc2)o1", "survival and reproduction score": "0 (active)"},
      {"molecule": "COc1ccc(-c2noc(CSc3nc4cc(C)ccc4[nH]3)n2)cc1", "survival and reproduction score": 4},
      {"molecule": "Cc1ccc(OCc2nc(-c3cccnc3)no2)c(Br)c1", "survival and reproduction score": 4},
      {"molecule": "Cc1ccc(-c2nnc(SCC(=O)NCCc3ccccc3)o2)cc1", "survival and reproduction score": 4},
      {"molecule": "O=C(NC1CCCCC1)c1ccccc1-c1nc(-c2ccc(F)cc2)no1", "survival and reproduction score": 4},
      {"molecule": "Cc1cc(Cl)ccc1OCc1nc(-c2ccncc2)no1", "survival and reproduction score": "0.5 (active)"},
      {"molecule": "Brc1cccc(-c2noc(-c3ccc4c(c3)OCO4)n2)c1", "survival and reproduction score": 4},
      {"molecule": "CSc1ccccc1-c1nc(-c2cccnc2)no1", "survival and reproduction score": 4},
      {"molecule": "Cc1ccc(NC(=O)CSc2nnc(-c3ccccc3)o2)cc1C", "survival and reproduction score": 4},
      {"molecule": "Brc1ccc(-c2noc(-c3ccco3)n2)cc1", "survival and reproduction score": "0 (active)"},
      {"molecule": "Cc1cc(NC(=O)CSc2nnc(-c3ccccc3Cl)o2)no1", "survival and reproduction score": 4},
      {"molecule": "CC(C)C(=O)Nc1ccccc1-c1nc(-c2ccccn2)no1", "survival and reproduction score": 4},
      {"molecule": "Clc1ccc(-c2nc(C3CCCCC3)no2)cc1", "survival and reproduction score": 4},
      {"molecule": "CCCCCOC(=O)CSc1nnc(-c2ccc(Cl)cc2Cl)o1", "survival and reproduction score": 4},
      {"molecule": "Brc1ccc(-c2noc(CSc3ccccc3)n2)cc1", "survival and reproduction score": "0 (active)"},
      {"molecule": "CCCSc1nnc(-c2ccc(Cl)cc2Cl)o1", "survival and reproduction score": "0 (active)"},
      {"molecule": "Cc1ccc(-c2nnc(SCc3ccccc3)o2)cc1", "survival and reproduction score": "0 (active)"},
      {"molecule": "Cc1ccccc1-c1noc(CSc2nc3ccccc3[nH]2)n1", "survival and reproduction score": 4},
      {"molecule": "O=C(CSc1nnc(-c2ccccc2Cl)o1)NCc1ccco1", "survival and reproduction score": 4},
      {"molecule": "COc1ccc(-c2noc(-c3cc(C)ccc3C)n2)cc1", "survival and reproduction score": 4},
      {"molecule": "CC(=O)c1c(C)cc(C)c(CSc2nnc(-c3ccco3)o2)c1C", "survival and reproduction score": 4},
      {"molecule": "c1ccc(COc2cccc(-c3nc(-c4ccncc4)no3)c2)cc1", "survival and reproduction score": 4},
      {"molecule": "O=C(CSc1nnc(-c2cccc(Br)c2)o1)NC1CCCCC1", "survival and reproduction score": 4},
      {"molecule": "Cc1cc(OCc2nc(-c3ccccn3)no2)ccc1Cl", "survival and reproduction score": 4},
      {"molecule": "c1ccc(-c2noc(C3COc4ccccc4O3)n2)cc1", "note": "(stereo not drawn)", "survival and reproduction score": "0 (active)"},
      {"molecule": "O=C(CSc1nnc(-c2cccnc2)o1)c1ccc2ccccc2c1", "survival and reproduction score": 4},
      {"molecule": "COc1ccc(-c2nnc(SCC(=O)Nc3cc(Cl)ccc3C)o2)cc1", "survival and reproduction score": 4},
      {"molecule": "COc1cccc(-c2nc(-c3ccc(Br)cc3)no2)c1", "survival and reproduction score": "0 (active)"}
    ]}
  ]
}
